# Measured values published in the supplement of paper PMC12340641.
# The full ranking holds about 1,000 compounds; the median of “relative growth recovery (pomalidomide 10 uM = 100%, DMSO = 0%)” is about -1.6, and the highest 2% start at about 21. What follows is part of a selection rich in the highest values, with near analogues and random picks from the rest.
# Tested on: HEK293FT dCK*-IKZF1
# Assay: relative growth recovery (pomalidomide 10 uM = 100%, DMSO = 0%); higher = more growth rescue (IKZF1 fusion degradation)
# Settings: compound concentration: 5 uM; AraC concentration: 0.3 uM; overnight pretreatment + 4 days AraC
# Experimental: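 Growth recovery screen of the molecular-glue-like (Specs) library. HEK293FT cells expressing a dCK*-IKZF1 fusion (primary) or dCK* alone (counter) were pretreated overnight with compound at 5 uM, then given 0.3 uM AraC for 4 days. Hoechst nuclei were counted by imaging. Primary: normalised to pomalidomide (100%) and DMSO (0%), mean of 2 replicates. Counter: normalised to no-AraC (100%) and AraC+DMSO (0%), single replicate.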
row,Structure (SMILES),relative growth recovery [%]
1,Cc1ccc(C(C)C)c(OCC(=O)Nc2ccc(S(=O)(=O)Nc3ccccn3)cc2)c1,-1.57
2,Cc1csc(Nc2cccc(C3CCN(CC(=O)N4CCC(C(N)=O)CC4)CC3)n2)n1,5.36
3,Cc1ccnc(NS(=O)(=O)c2ccc(NC(=O)c3cccs3)cc2)n1,3.83
4,Cc1nc(/C=C/C(=O)N2CCC(c3cc4ccccc4c(Nc4nccs4)n3)CC2)cs1,-17.8
5,CCOCc1ccc(C(=O)N2CCC(c3cccc(Nc4ncc(C)s4)n3)CC2)cc1,29.5
6,CCCc1cnc(Nc2cccc(C3CCN(C(=O)CN)CC3)n2)s1,-15.8
7,Cc1cnc(Nc2cccc(C3CN(C(=O)C4CCCC4)CCO3)n2)s1 (stereo not given),-12.3
8,Cc1cnc(Nc2cccc(C(C(=O)N(C)C)C3CCN(C(=O)C4CCCCC4)CC3)n2)s1 (stereo not given),1.65
9,NCC(=O)N1CCC(c2cccc(Nc3ncc(Br)s3)n2)CC1,-17.1
10,COCCOCC(=O)Nc1ccc(S(=O)(=O)Nc2cc(C)nc(C)n2)cc1,-1.1
11,COc1cccc(CCC(=O)N2CCOC(c3cccc(Nc4ncc(C)s4)n3)C2)c1 (stereo not given),15.8
12,Cc1csc(Nc2cccc(C3CCCN3C(=O)CCOc3ccccc3C)n2)n1 (stereo not given),11.5
13,CC(=O)Nc1ccc(-c2csc(Nc3ccccn3)n2)cc1,2.7
14,O=C(O)CCCNc1cccc2c1C(=O)N(C1CCC(=O)NC1=O)C2=O (stereo not given),3.32
15,Cc1nc(Nc2cccc(C3CCCN3C(=O)c3ccc(=O)n(C)n3)n2)sc1C (stereo not given),5.83
16,Cc1cnc(Nc2cccc(C3CCN(C(=O)C4(NC(=O)C(C)(C)C)CCCCC4)CC3)n2)s1,-12.6
17,Cc1ccc(/C=C/C(=O)Nc2ccc(S(=O)(=O)Nc3ncccn3)cc2)cc1,-2.17
18,Cc1cnc(C(=O)N2CCCC2c2cccc(Nc3nc(C)c(C)s3)n2)cn1 (stereo not given),4.79
19,COc1ccc(NC(=O)CN2CCC(c3cccc(Nc4ncc(C)s4)n3)CC2)cc1,-11
20,O=C1CCC(N2C(=O)c3ccc(C(=O)O)cc3C2=O)C(=O)N1 (stereo not given),-0.47

row,Structure (SMILES),relative growth recovery [%]
1,Cc1cnc(Nc2cccc(C3CN(C(=O)COc4ccccc4)CCO3)n2)s1 (stereo not given),-5.58
2,O=[N+]([O-])c1ccc(S(=O)(=O)Nc2ccc(Cl)cn2)cc1,-4.66
3,Cc1cnc(Nc2cccc(C3CCCN3C(=O)c3nccc4ccccc34)n2)s1 (stereo not given),2.39
4,COc1cc(NS(=O)(=O)c2ccc(NC(=O)C3CC3)cc2)nc(OC)n1,-1.71
5,Cc1ccc2[nH]nc(C(=O)N3CCCC3c3cccc(Nc4nc(C)cs4)n3)c2c1 (stereo not given),-0.105
6,CCCc1cnc(Nc2cccc(C3(CO)CCN(C(=O)C4CCCCC4)CC3)n2)s1,-17
7,Cc1csc(Nc2cccc(C3CN(C(=O)CCc4nc(C)no4)CCO3)n2)n1 (stereo not given),5.6
8,COc1cc(NS(=O)(=O)c2ccc(NC(=O)CCl)cc2)nc(OC)n1,-5.68
9,Cn1nccc1/C=C/C(=O)N1CCCC(c2csc(Nc3ccccn3)n2)C1 (stereo not given),40.9
10,Cc1cnc(Nc2cccc(C3CCN(C(=O)c4cccnc4)CC3)n2)s1,-18.6
11,Cc1cc(C)c(S(=O)(=O)Nc2ccc(S(=O)(=O)Nc3ncccn3)cc2)c(C)c1,6.84
12,COc1cc(NS(=O)(=O)c2ccc(NC(=O)c3ccccc3C(=O)O)cc2)nc(OC)n1,-4.23
13,COc1ccc(CCC(=O)N2CCOC(c3cccc(Nc4nc(C)cs4)n3)C2)cc1 (stereo not given),32.4
14,O=C(C1CCCCC1)N1CCOC(c2cccc(Nc3ncc(Cc4ccccc4)s3)n2)C1 (stereo not given),2.33
15,CCc1ccccc1OCC(=O)Nc1ccc(S(=O)(=O)Nc2nc(C)cc(C)n2)cc1,-4.88
16,O=C(CSc1nc2cc(Cl)ccc2[nH]1)Nc1ncccn1,-1.69
17,Cc1csc(Nc2cccc(C3CCN(C(=O)Cn4nc(C)cc4C)CC3)n2)n1,16.9
18,Cc1csc(Nc2cccc(C3CCCN3C(=O)CCCc3ccc(F)cc3)n2)n1 (stereo not given),0.885
19,Cc1cnc(NC(=O)CN2CCC(c3cccc(Nc4nc(C)c(C)s4)n3)CC2)s1,30.3
20,CCOc1cc(C(=O)Nc2ccc(S(=O)(=O)Nc3ncccn3)cc2)cc(OCC)c1OCC,0.09

row,Structure (SMILES),relative growth recovery [%]
1,Cc1nc2ccccn2c1CC(=O)N1CCOC(c2cccc(Nc3nccs3)n2)C1 (stereo not given),10.9
2,Cc1ccc(C)c(OCC(=O)Nc2ccc(S(=O)(=O)Nc3nc(C)cc(C)n3)cc2)c1,-2.19
3,Cc1csc(Nc2cccc(C3CN(C(=O)CCOc4ccccc4C)CCO3)n2)n1 (stereo not given),62.8
4,CCC(Oc1ccccc1)C(=O)Nc1ccc(S(=O)(=O)Nc2nc(C)cc(C)n2)cc1 (stereo not given),-3.29
5,Cn1nccc1/C=C/C(=O)N1CCC(c2cc3ccccc3c(Nc3nccs3)n2)CC1,-16.9
6,CCCCc1cnc(Nc2cccc(C3CCN(C(=O)[C@@H]4CCCCN4)CC3)n2)s1,-11.4
7,COc1ccccc1CCC(=O)N1CCC(c2cccc(Nc3ncc(C)s3)n2)CC1,19
8,CCOc1ccccc1OCC(=O)Nc1ccc(S(=O)(=O)Nc2ccccn2)cc1,-1.77
9,COCCC(=O)N1CCC(c2cccc(Nc3nc(C)c(C)s3)n2)CC1,9.99
10,Cc1nn(C)c(C)c1/C=C/C(=O)N1CCC(c2cc3ccccc3c(Nc3nccs3)n2)CC1,51.1
11,O=S(=O)(Nc1ccc(S(=O)(=O)Nc2ncccn2)cc1)c1ccc(Cl)cc1,-4.2
12,CC(C)N(C(=O)CN1CCOC(c2cccc(Nc3nccs3)n2)C1)C1CCCCC1 (stereo not given),-2.24
13,Cc1cnc(Nc2cccc(C3CCCN3C(=O)Cn3cnc4ccccc43)n2)s1 (stereo not given),-19.5
14,Cc1cc(C)nc(NS(=O)(=O)c2ccc(NC(=O)c3oc4ccccc4c3C)cc2)n1,-2.64
15,CC(C)Cc1nc2ccccc2n1CC(=O)N1CCC(Cc2cccc(Nc3nccs3)n2)CC1,-1.89
16,Cc1cnc(Nc2cccc(C3CN(C(=O)C45CC6CC(CC(C6)C4)C5)CCO3)n2)s1 (stereo not given),-2.75
17,Cc1ccnc(NS(=O)(=O)c2ccc(NC(=O)Cc3ccc(Cl)cc3)cc2)n1,2.92
18,CC(=O)N1CCCC(c2csc(Nc3ccc(C)cn3)n2)C1 (stereo not given),-5.95
19,Cc1csc(Nc2cccc(C3CCCN3C(=O)c3ccc4[nH]c(C(C)C)nc4c3)n2)n1 (stereo not given),36.3
20,Cc1ccc2[nH]c3nc(SCC(=O)Nc4ccc(F)cc4)nnc3c2c1,-0.35
